Test results: ChEMBL document CHEMBL4513216, “Probing the Open Global Health Chemical Diversity Library for Multistage-Active Starting Points for Next-Generation Antimalarials” (ACS Infect Dis, 2020)
About 8,600 (12%) of roughly 69,000 compounds showed an effect of 50% or more. The sample holds strong results, similar compounds and a random draw of the others, so the mix is not that of the screen.

Each molecule was assayed on Plasmodium berghei (assay: Screen against P. berghei liver stage (PbLuc), transformed with Luciferase, at 10uM). Conditions: tested at 10 uM.
Type: functional, HepG2

Going from Fc1cccc(-c2c[nH]c(C3CCCN3)n2)c1 (centres undefined) to Cc1sc2c(C3CCCNC3)nc(Nc3cccc(F)c3)n2c1C (centres undefined), the INHIBITION rises from -4.62% to 36.5%.

Compared with CN(C(=O)NCC1(CN2CCOCC2)CCCCC1)C1CC1, c1cnc(N2CCC3(CCN(CC4CCOCC4)CC3)C2)nc1 is higher in INHIBITION: 0.0944% for the first, 5.67% for the second.

First: Cc1nc(CN2CCC(N(C)Cc3noc(C(C)C)n3)C2)oc1C (centres undefined)
Second: Cc1noc(C)c1CN1C[C@H](OCc2ccncc2)[C@H]2OCCC[C@H]21
The INHIBITION of the first is higher: 11.4% for the first, -10.3% for the second.

First: CN1CC(=O)N(c2cccc(F)c2)CC12CCN(CC1CC1)C2 (centres undefined)
Second: CN1Cc2ccccc2CC2(CCN(CCO)CC2)C1=O
The INHIBITION of the first is higher: 19.5% for the first, -9.23% for the second.

Compared with CN(Cc1nccn1C)S(=O)(=O)N1CCCC1c1ccco1 (centres undefined), Cc1ncccc1NC(=O)[C@@H]1CC[C@@H]2[C@@H](CCN2Cc2cnn(C)c2)O1 is lower in INHIBITION: 15.7% for the first, 0.734% for the second.

Compared with CC(O)CN1CCC(=O)N(Cc2ccccc2)Cc2ccccc21 (centres undefined), COCC(=O)N1CC[C@@H](O)[C@@H]1Cc1ccccc1 is higher in INHIBITION: 28.3% for the first, 37.5% for the second.

Going from COc1ccc(CN2CCN(C(C)c3nc(C4CC4)no3)CC2)cc1 (centres undefined) to CC(c1nc(C2CC2)no1)N1CCN(Cc2ccc(C#N)cc2)CC1 (centres undefined), the INHIBITION rises from 40.3% to 57%.

First: CC(C)c1noc(C(C)N2CCN(Cc3cccc(C#N)c3)CC2)n1 (centres undefined)
Second: Cc1noc(C(C)N2CCN(Cc3cccc(C#N)c3)CC2)n1 (centres undefined)
The INHIBITION of the first is lower: -8.11% for the first, 21.5% for the second.

Going from CC(C)c1noc(C(C)N2CCN(c3ccc(C#N)cn3)CC2)n1 (centres undefined) to Cc1noc(C(C)N2CCN(c3ccc(C#N)cn3)CC2)n1 (centres undefined), the INHIBITION falls from 45.9% to -5.78%.

Compared with CC(c1nc(C2CC2)no1)N1CCN(c2ccc(C#N)cn2)CC1 (centres undefined), CC(c1nc(C2CC2)no1)N1CCN(Cc2cccc(C#N)c2)CC1 (centres undefined) is higher in INHIBITION: 55.3% for the first, 60.5% for the second.

First: CC(c1nc(C2CC2)no1)N1CCN(Cc2ccccc2)CC1 (centres undefined)
Second: O=C(c1cc(C2CCCN(Cc3ccccn3)C2)no1)N1CCCC1 (centres undefined)
The INHIBITION of the first is higher: 27.4% for the first, 7.52% for the second.

Compared with CCC(C)(C)NC(=O)CN1C=Nc2ccccc2S1(=O)=O, CCn1cc(Br)c(C(=O)NCc2ccccc2)n1 is lower in INHIBITION: 19.6% for the first, 17% for the second.

Going from CCc1c(C(=O)O)nnn1-c1ccc(C)cc1C to CCc1c(C(=O)O)nnn1-c1cccc(C)c1C, the INHIBITION falls from 39.2% to 6.09%.

Compared with CN(C)S(=O)(=O)N1C[C@@H]2CN(Cc3ccoc3)CCO[C@@H]2C1, Cc1cnc(N2C[C@@H]3C[C@H](C(=O)N(C)C)[C@H](C2)O3)nc1 is lower in INHIBITION: 23.6% for the first, 17.3% for the second.

Compared with CN1CCN(CCOc2ccc(NC(=O)c3ccoc3)cc2)CC1, Cc1ccc(OCc2occc2C(=O)N2CCCCC(N)C2)cc1 (centres undefined) is higher in INHIBITION: -6.99% for the first, 11.8% for the second.

First: COc1cc(N2CC[C@@H](O)[C@@H]2Cc2cccnc2)ncn1
Second: COc1cc(N2CC[C@H](O)[C@@H]2Cc2cccnc2)ncn1
The INHIBITION of the first is higher: 85.8% for the first, 6.6% for the second.

Going from COc1cc(N2CC[C@H](O)[C@@H]2Cc2ccccc2)ncn1 to COc1cc(N2CC[C@@H](O)[C@@H]2Cc2ccccc2)ncn1, the INHIBITION rises from 75.4% to 92.8%.

Going from COc1cc(N2CC[C@@H](O)[C@@H]2Cc2ccncc2)ncn1 to COCCO[C@H]1CCN(c2cc(OC)ncn2)[C@H]1Cc1ccncc1, the INHIBITION falls from 43.9% to -39.2%.

First: COCCN1CC[C@@H](O)[C@@H]1Cc1ccccc1
Second: COCCN1CC[C@H](O)[C@@H]1Cc1ccccc1
The INHIBITION of the first is higher: 6.32% for the first, 0.79% for the second.

First: COc1cc(N2CC[C@@H](OC)[C@@H]2Cc2cnn(C)c2)ncn1
Second: COCCO[C@@H]1CCN(c2cc(OC)ncn2)[C@H]1Cc1cnn(C)c1
The INHIBITION of the first is higher: 23.5% for the first, 14.6% for the second.

Compared with COc1cc(N2CC[C@H](O)[C@@H]2Cc2cnn(C)c2)ncn1, COCCO[C@H]1CCN(c2cc(OC)ncn2)[C@H]1Cc1cnn(C)c1 is higher in INHIBITION: 22.7% for the first, 76.2% for the second.

First: Cc1cc(OCCC(=O)Nc2cccc(F)c2)nnc1C
Second: COc1c(CNCC(O)c2cccc(F)c2)c(C)nn1C (centres undefined)
The INHIBITION of the first is higher: -9.93% for the first, -47.6% for the second.

Compared with Cc1cc2c(=O)n3c(nc2s1)CCN(Cc1cncn1C)CC3, Cn1cc(CN2CCc3ncnc(N4CCOCC4)c3CC2)cn1 is higher in INHIBITION: 5.11% for the first, 5.36% for the second.

First: Cc1cnn(CC(=O)N2CCCN(c3ncccc3C#N)CC2)c1
Second: Cc1cc(C)c2c(N3CCCN(C(=O)C4CCC4)CC3)ncnc2n1
The INHIBITION of the first is lower: -14.7% for the first, 30.9% for the second.

First: CS(=O)(=O)c1cnc(N2CCCC2)nc1C1CCN(C(=O)C2CC2)CC1
Second: CC(=O)N1CCC(c2cncc(N3CCC(O)C3)n2)CC1 (centres undefined)
The INHIBITION of the first is lower: -15.7% for the first, 23.9% for the second.

Compared with Cc1cc(C(=O)NCc2ccc(-c3n[nH]cc3C(=O)N(C)C)cc2)on1, Cc1cccc(N(CCC(N)=O)C(=O)c2ccnc(C)n2)c1 is higher in INHIBITION: 39.35% for the first, 50.5% for the second.

Going from CCc1cnc(N2CC[C@H]3[C@H]2CC(=O)N3c2cccnc2)nc1 to c1cnc(N2CC[C@@H](OCC3CC3)[C@@H]2Cc2cccnc2)nc1, the INHIBITION rises from -34.7% to 64.3%.

First: Cc1ccc(N2N=C(C(N)=O)S(=O)(=O)c3cccnc32)cc1
Second: Cc1cccc(N(CCC(N)=O)C(=O)c2cc(-n3cccn3)ccn2)c1
The INHIBITION of the first is higher: 41.5% for the first, 8.92% for the second.

Going from Cc1cc(CN2CCN(C(=O)NCc3cccs3)CC2)on1 to Cc1oc(-c2cccs2)nc1C(=O)N1CCCC1Cn1cccn1 (centres undefined), the INHIBITION rises from 14.1% to 36.1%.

Going from c1ccc(N2CC[C@H](OCC3CC3)[C@@H]2Cc2cccnc2)nc1 to Cc1ccc(N2CC[C@H](OCC3CC3)[C@@H]2Cc2cccnc2)nn1, the INHIBITION rises from 37.5% to 42.4%.

Compared with COCCO[C@H]1CCN(c2ccc(C)nn2)[C@H]1Cc1cccnc1, COCCO[C@H]1CCN(c2cc(OC)ncn2)[C@H]1Cc1cccnc1 is higher in INHIBITION: 5.68% for the first, 82.8% for the second.

Going from Cc1cc2nc(SCC(=O)N3CCOCC3)n(CCC(C)C)c(=O)c2[nH]1 to O=C(CCn1nc(C(F)(F)F)c(Br)c1C1CC1)NN1CCOCC1, the INHIBITION falls from 45.8% to -25.5%.

Going from O=C(Cc1ccc(-n2cnnn2)cc1)Nc1cnn(CC(F)F)c1 to COc1ccc(-n2nnc(C(N)=O)n2)cc1, the INHIBITION falls from 42.6% to -8.07%.

Going from O=C(c1ccc(-c2ccc(O)nc2)s1)N1CCSCC1 to Cn1ccc(C(=O)N2CCOC(c3ccc(C(N)=O)cn3)C2)n1 (centres undefined), the INHIBITION rises from 3.295% to 22%.

First: Cc1ccc(CN2C[C@H](OCCN(C)C)[C@H]3COC[C@H]32)o1
Second: Cc1cc(CN2C[C@@H]3CC[C@H]2CN(Cc2c(C)noc2C)C3)ccc1F
The INHIBITION of the first is higher: 14.6% for the first, -63.6% for the second.

Going from Fc1ccc(-c2nnc(CN3CCCC(Cn4cncn4)C3)o2)cc1 (centres undefined) to O=c1cc(Cn2cncn2)nc2n1CCCN(Cc1ccc(F)cc1)C2, the INHIBITION rises from -105% to 22.5%.

Going from CCCc1n[nH]c(C2CN(C(=O)CCc3cscn3)CCO2)n1 (centres undefined) to CCCn1nccc1NC(=O)CN1CCCC1c1c(C)nn(C)c1C (centres undefined), the INHIBITION rises from 25.3% to 34.1%.

Compared with Cc1cccc(CN2CCCC3(Cc4ccccc4CNC3=O)C2)n1 (centres undefined), CC(C)NC(=O)N1CCC2(CC1)Cc1ccccc1CNC2=O is higher in INHIBITION: 9.32% for the first, 29.5% for the second.

Going from OCCCNc1nc(O)c2c(n1)-c1ccccc1CC21CCCCC1 to O=c1[nH]c(NCCCO)nc2c1C1(CCCC1)Cc1ccccc1-2, the INHIBITION falls from 77.2% to 64%.

First: CCC1(C)Cc2ccccc2-c2nc(NCCCO)nc(O)c21 (centres undefined)
Second: O=c1[nH]c(NCCO)nc2c1C1(CCCC1)Cc1ccccc1-2
The INHIBITION of the first is lower: 28.4% for the first, 62.3% for the second.

Going from O=c1[nH]c(NCCO)nc2c1C1(CCCCC1)Cc1ccccc1-2 to CC(=O)NCCC(=O)NCC1(c2c(F)cccc2F)CCCC1, the INHIBITION falls from 66.5% to 24.2%.

First: Cc1cc(C(=O)NC2CCN(c3nnc(C)c(C)c3C#N)CC2)no1
Second: CCNc1cc2c(nn1)CCN(C(=O)c1cccc3c1OCO3)C2
The INHIBITION of the first is higher: 3.87% for the first, -4.16% for the second.

Compared with Cc1noc(CNC(=O)CN(C)c2nc3ccccc3s2)n1, CC(C)Oc1ccc2c(NC(=O)CN(C)C)nn(CC(F)(F)F)c2c1 is higher in INHIBITION: -4.01% for the first, 42.3% for the second.

Going from c1ccc(CN2CCc3c(COCc4ccncc4)cncc3C2)nc1 to Cn1c(Cn2ccnc2)nnc1C1CCN(C(=O)c2ccccn2)CC1, the INHIBITION rises from 3.81% to 5.41%.

Going from COc1cccc(-c2cccc(N3CCC(N[C@@H]4CCOC4)CC3)c2)c1 to Fc1cccc(-c2cccc(N3CCC(NC4CCCOC4)CC3)c2)c1 (centres undefined), the INHIBITION falls from 53.7% to 46.5%.

Going from Cc1ccc(-c2cccc(N3CCC(NC4CCOCC4)CC3)c2)cc1 to Cc1sc2c(C3CCNCC3)nc(Nc3cccc(F)c3)n2c1C, the INHIBITION rises from 39.3% to 54.6%.

Going from CC(C)c1noc(CCC(=O)NCC2CCC(C(N)=O)CC2)n1 (centres undefined) to CCC(=O)NCC(=O)NCC1(c2c(F)cccc2F)CCCC1, the INHIBITION rises from -21.8% to -3.59%.

Compared with CCn1cc(Br)c(C(=O)NCc2cnn(C)c2)n1, CCn1cc(CNC(=O)c2nn(CC)cc2Br)cn1 is higher in INHIBITION: -13.2% for the first, 76% for the second.

Going from COCC1Cn2nnc(-c3cnn(C)c3)c2CN1Cc1ccsc1 (centres undefined) to CC(C)c1nnc2n1CCN(C(=O)c1ccnc(-n3ccnc3)c1)C2, the INHIBITION falls from 33.4% to 31.2%.

Compared with COc1cccn(CC(=O)N2CCCC3(CCCO3)CC2)c1=O (centres undefined), CCS(=O)(=O)CC(=O)NCC1(c2c(F)cccc2F)CCCC1 is higher in INHIBITION: -2.61% for the first, 57.4% for the second.

Going from Cc1ccc(S(=O)(=O)N(CCO)C2CC2)cc1N(C)C to Cc1cccc(N(CCC(N)=O)C(=O)c2cnccn2)c1, the INHIBITION falls from 21.3% to 12.9%.

Going from COc1cccc(Nc2nc(C3CCNCC3)c3sc(C)c(C)n23)c1 to CC1(Cc2ccc(Cl)cc2)Cc2cc(CCC(=O)O)ccc2O1 (centres undefined), the INHIBITION falls from 23.12% to -29.4%.
